NR0B1 inh: inhibits human nuclear receptor DAX1 | P51843 | HEK293 Gal4-DAX1 luciferase reporter, luminescence | inhibition, % at 6.75 µM | 0.99% of 340,000 active | AID 504766;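 active means inhibition above the mean over all tested compounds plus 3 SD, cut at about 4.2% in these data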;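 further: 0% = DAX1-transfected cells with DMSO and 100% = empty-vector control cells with DMSO; inhibition shows as a rise in luminescence from relieved DAX1 repression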
HSF1 inh: HSF1 inhibition | NIH3T3-HGL HSE-luciferase, MG132-induced, luminescence 8 h; hits give low values | activity change, negative = inhibition, % at 7.5 µM (by protocol) | 0.77% of 300,000 active | AID 2098;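 active means more than half of replicate wells show activity change below -50%, luminescence cut by over half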;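 further: luciferase reports HSF-1 transcriptional activity via heat shock element; 0% = median of DMSO wells and -100% = zero luminescence signal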
AHR activator: activates the human aryl hydrocarbon receptor; AID 2796; 2.5% of 320,000 active; activation, % at 5 µM; AHR-responsive luciferase reporter cells, luminescence; in the data active means activation above about 47%;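 further: 0% = vehicle wells and 100% = reference agonist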
Target sequence (P35869 whole entry, looked up): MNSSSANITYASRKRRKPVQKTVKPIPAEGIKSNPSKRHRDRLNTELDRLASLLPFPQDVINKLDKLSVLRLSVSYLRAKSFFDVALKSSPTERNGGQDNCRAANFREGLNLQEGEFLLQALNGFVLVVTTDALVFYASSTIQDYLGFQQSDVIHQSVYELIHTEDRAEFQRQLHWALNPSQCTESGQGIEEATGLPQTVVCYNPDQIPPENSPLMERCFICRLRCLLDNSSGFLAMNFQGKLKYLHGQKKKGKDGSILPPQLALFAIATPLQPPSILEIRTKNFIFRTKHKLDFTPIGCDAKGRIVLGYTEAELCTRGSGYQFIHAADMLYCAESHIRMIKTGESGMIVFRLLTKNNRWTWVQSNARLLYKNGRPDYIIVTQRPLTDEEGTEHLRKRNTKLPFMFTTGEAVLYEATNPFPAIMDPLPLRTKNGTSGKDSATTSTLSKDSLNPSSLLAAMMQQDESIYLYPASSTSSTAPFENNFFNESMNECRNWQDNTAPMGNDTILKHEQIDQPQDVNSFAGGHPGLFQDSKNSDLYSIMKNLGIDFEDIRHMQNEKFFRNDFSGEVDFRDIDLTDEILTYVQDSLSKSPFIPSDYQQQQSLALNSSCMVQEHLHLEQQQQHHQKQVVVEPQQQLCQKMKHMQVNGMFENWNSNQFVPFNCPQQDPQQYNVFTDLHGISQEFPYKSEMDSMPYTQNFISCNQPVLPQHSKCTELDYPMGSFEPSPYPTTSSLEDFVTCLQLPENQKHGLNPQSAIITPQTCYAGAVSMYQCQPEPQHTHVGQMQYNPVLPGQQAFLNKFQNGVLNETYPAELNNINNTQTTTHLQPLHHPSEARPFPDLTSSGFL
GAA850 FXN act: activators of GAA850 frataxin (FXN) promoter; activation, % at 6 µM; HEK293 lucGAA850 FXN promoter luciferase reporter, 24 h; percent of 10 µM SAHA response; 0.56% of 360,000 active;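 active means activation above the average of all compounds screened plus 3 SD, cutoff fixed separately per campaign, cut at about 7.5% in these data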;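 further: 0% = DMSO wells and 100% = 10 µM SAHA wells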
HSF1 activator: increases HSF-1 driven luciferase reporter signal; NIH3T3-HGL HSF-1 luciferase reporter, MG132, 8 h; 100% = twice DMSO control signal; activation, % at 9 µM; 1.7% of 300,000 active;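 active means mean replicate activation of at least 50% with a set share of replicates each reaching 50%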;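 further: 0% = median of the neutral control wells and 100% = twice that signal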
Active calls of the source: *; ? = inconclusive; . = not tested or not shown. Only some compounds are listed: those with a hit (about 5.4% of all), similar ones and a draw of the others.

SMILES	NR0B1 inh	HSF1 inh	AHR activator	GAA850 FXN act	HSF1 activator
Cc1c(C)c2ccc(OCC(=O)Nc3ccccn3)c(C)c2oc1=O	-6	-88*	-5	-11	-91
COc1cc(/C=N/N=C(N)N)ccc1OCc1ccc(Cl)cc1	-2	-38	5	0	-43
Nc1ccc(S(N)(=O)=O)cc1N	7.3*	18	115*	6	27
O=C(N/N=C1\C/C(=N\NC(=O)c2ccncc2)c2ccccc21)c1ccncc1	0	10	56*	0	18
CSc1cccc(-n2cc(-c3ccc4c(c3)OCO4)[nH]c2=O)c1	-1	12	51*	-3	21
COC(=O)C1=C(CN2CCc3ccccc32)NC(=O)NC1c1cc(C)ccc1C (stereo not given)	1	12	16	-2	7
CCCCOC(=O)CCc1c(C)[nH]c(=O)c(C#N)c1C	0	2	1	-2	-21
O=C(c1ccc(Cl)s1)N1CCN(S(=O)(=O)c2ccc(Cl)cc2)CC1	1	.	-2	0	.
Cc1nc(-c2ccncc2)sc1C(=O)Nc1ccc(Br)cc1	-2	2	62*	-1	13
Clc1ccccc1-c1nnc2sc(-c3ccc4c(c3)OCO4)nn12	0	1	56*	-1	-2
CC1CC(CC(=O)NNc2nc(-c3ccccc3)cs2)C(=O)O1 (stereo not given)	6.1*	1	3	0	-4
C/C(=N\Nc1c(Cl)c(Cl)nc(C(=O)O)c1Cl)c1ccc(O)cc1	0	-6	50*	1	-1
COc1ccc(-c2cc(-c3ccccc3O)[nH]n2)cc1	2	37	26	5	85*
C/C(CC(=O)Nc1cccc2c1CCCC2)=N\NC(=O)c1ccccc1N	2	29	10	5	57*
O=c1[nH]c(COc2ccc(Cl)cc2Br)nc2ccccc12	2	39	27	5	61*
Cc1ccc(NC(=S)N(Cc2cccs2)Cc2cc3cccc(C)c3[nH]c2=O)cc1	-2	19	22	1	?
COc1cc(Cn2c3ccc(NC(=O)NCCc4ccccc4)cc3c(=O)n2C)ccc1F	.	.	.	0	.
Cc1cccnc1NC(=O)Nc1ccc(Cl)cc1	4.3*	12	74*	7	31
COc1cc(NC(=O)c2cccc(C)c2)c(Cl)cc1[N+](=O)[O-]	0	0	-10	0	3
Cc1cc(F)ccc1-c1cc(C(=O)NC(C)C)[nH]n1	.	.	.	1	.
COc1ccc(C2C=C(C)Nc3ncnn32)cc1 (stereo not given)	4.6*	0	4	0	21
CCOC(=O)C1CCCN(C(=O)c2cccc(S(=O)(=O)N(Cc3ccccc3)c3ccccc3OC)c2)C1 (stereo not given)	-1	10	-1	0	16
Cn1nc(C(=O)Nc2ccc(Cl)cc2)cc1C(=O)Nc1ccc(Cl)cc1	2	-2	72*	-1	2
COc1ccccc1NC(=O)c1ccc(NC(=O)COC(=O)C2CCCCC2)cc1	0	7	8	1	4
C=CCN=c1scc(-c2ccc(F)cc2)n1/N=C/c1ccccn1	-1	27	48*	0	47
SMILES	NR0B1 inh	HSF1 inh	AHR activator	GAA850 FXN act	HSF1 activator
Cc1cccc(/C=N\NC(=O)c2sccc2-n2cccc2)c1	-1	2	64*	2	19
Cn1cc(C(C[N+](=O)[O-])c2ccccc2)c2ccccc21 (stereo not given)	0	1	2	0	9
CC(C)(C)C1CCc2sc(C(=O)NNC(=O)CCl)cc2C1 (stereo not given)	0	13	.	-2	24
CC1(C)CC(=O)/C(=C\c2cccc([N+](=O)[O-])c2)C(C)(C)N1	0	52	3	2	76*
O=C(CCN1C(=O)/C(=C/C=C/c2ccccc2)SC1=S)Nc1ccccn1	-1	45	-5	-1	48
COC(=O)c1sc2nc(-c3ccco3)ccc2c1N	3	39	-1	7	56*
CCN(CCO)C(=O)c1ccc2nc(Cc3cccc(Cl)c3)oc2c1	0	9	13	0	7
COc1ccc(CCNC(=O)c2ccc(CNS(=O)(=O)c3cccc(Cl)c3)cc2)cc1OC	-2	20	3	-1	60*
CSc1nc(-c2ccco2)nn1C(=O)c1cccs1	0	-30	1	2	-37
C/C(=N\Nc1ccc([N+](=O)[O-])cc1[N+](=O)[O-])C(C)(C)C(C(=O)O)C(=O)O	0	4	12	-4	-2

Screens: PubChem, several laboratories
